# Only a selection was taken, and hits are over-represented in it overall.
# TTR transcr act = TTR transcription activation, primary screen | SH-SY5Y TTR promoter Gaussia luciferase, luminescence; 100% = recombinant luciferase protein wells | activation, % at 16.7 µM | 92,000 tested, 1.3% active;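 active = activation above the mean of all tested compounds plus 3 SD, cut at about 9.5% in these data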;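 also: cells exposed to compounds for one day before reading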
# HuH7 TTR inh = HuH7 TTR transcription inhibition, counter-screen; HuH7 TTR promoter-Gaussia luciferase reporter, luminescence; 1,100 tested, 4% active; shares compounds with TTR transcr act; inhibition, % at 16.7 µM;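 active = average inhibition above the solvent-only control wells' mean plus 3 SD, cut at about 15% in these data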;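 also: inhibitors lower well luminescence so higher value means more inhibition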
# TTR up confirm = human TTR transcription activation, confirmation; shares compounds with TTR transcr act; SHSY5Y TTR promoter Gaussia luciferase, luminescence; 100% = purified Lucia enzyme wells, no cells; activation, % at 16.7 µM; 1,100 tested, under 10 active; AID 1117280;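 active = mean activation above a set limit taken from the earlier primary screen, cut at about 11% in these data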
# Hits are given with their value; 0 = inactive.
SMILES,TTR transcr act,others
CC(C)(c1ccccc1)c1ccc(OCCn2cnc3ccccc3c2=O)cc1,0,
COC(=O)[C@H](C)NC(=O)[C@@H]1CCCN1C(=O)CNP(=O)(OCc1ccccc1)OCc1ccccc1,0,
COC(=O)[C@@]12CCCCN1[C@H](c1ccc(-c3ccc(C(C)=O)cc3)cc1)[C@H]1C(=O)N(C)C(=O)[C@H]12,0,
CCn1c(=O)[nH]n(C/C(C)=C\c2c[n+](Cc3ccc4c(c3)OCO4)c(N)[nH]2)c1=O,0,
O=C(CCS(=O)(=O)c1ccc(Br)cc1)N1CCN(Cc2ccccc2)CC1,0,
CCc1ccc(OCCOCC(O)CNC2CCCC2)cc1 (centres undefined),0,
C=CCN1C(=O)[C@H](CC(=O)N2CCSCC2)[C@@]2(C(=O)OCC)CCCC=C12,0,
CC1C(=O)N(Cc2cn(CCC3OCCO3)nn2)CCS(=O)(=O)N1Cc1ccc(-c2ccc(F)cc2)cc1 (centres undefined),0,
Cc1cc(C(=O)OCC(=O)Nc2cccc(S(=O)(=O)N(C)C)c2)c2ccccc2n1,0,
CC1(C(=O)Nc2ccc3ccccc3c2)CCC(=O)N1C1CCN(Cc2ccccc2)CC1 (centres undefined),0,
Cc1ccc(C(=O)NCCCc2ccccc2)s1,67,HuH7 TTR inh=0;TTR up confirm=0
CN(C(=O)c1cccc(NC(=O)Cc2cccc(NC(=O)C3CCN(C(=O)C4CCCC4)CC3)c2)c1)C1CC1,0,
Cc1cc(Br)c(NC(=O)CCNC(=O)OCc2ccccc2)cc1C,0,
c1nc(NCC2CCCC2)c2cc(-c3ccc4c(c3)OCO4)ccc2n1,0,
Cn1c(=O)cc(OCCCC(=O)Nc2cc(-c3ccncc3)ccn2)c2ccccc21,0,
CC(C)[C@H]1/C(=C/C2CC2)N2C(=O)C[C@H](c3cccc(C(F)(F)F)c3)N=C2N1Cc1ccc2c(c1)OCO2,0,
COc1ccc(Cc2nc3ccc(C(=O)NCc4cc(C)no4)cc3o2)cc1OC,9.9,HuH7 TTR inh=0;TTR up confirm=0
Cc1cc(=O)n2nc(N3CCCC(C(=O)NCc4cccc(Br)c4)C3)sc2n1 (centres undefined),0,
COc1ccc(-c2cc(C)no2)cc1S(=O)(=O)NCc1cccc(C)c1,9.8,HuH7 TTR inh=28;TTR up confirm=0
CCN(CC)CCNC(=O)Cc1nn(Cc2ccccc2)c(=O)c2ccccc12,0,
O=C(O)CN1C(=O)C2C3CCC(C3)C2C1=O (centres undefined),0,
Cc1ccc(CN[C@@H]2CC[C@@]34CCCN3C(=O)CCC[C@H]4C2)cc1,0,
Cc1ccc(CC(=O)NCc2ccc(F)cc2)cc1,0,
CCOC(=O)c1ccc(N2C(=O)CC(SCC(=O)Nc3ccc(S(N)(=O)=O)cc3)C2=O)cc1 (centres undefined),0,
CN1C2=N[C@H](c3ccc(Br)cc3)CC(=O)N2/C(=C\c2ccccc2)[C@@H]1c1ccccc1,0,
SMILES,TTR transcr act,others
CN(Nc1cccc(Cl)c1)c1cccc(Cl)c1,11.4,HuH7 TTR inh=0;TTR up confirm=0
CSc1ccc(CNCC(O)c2ccccc2)cc1 (centres undefined),0,
O=c1[nH]nc(Cc2ccc(Cl)cc2Cl)c2ccccc12,0,
O=C(COc1ccc(-n2cnnn2)cc1)Nc1ccc(F)c(F)c1,13,HuH7 TTR inh=0;TTR up confirm=0
CCCc1nnc(-c2ccc(OC)cc2)o1,11.7,HuH7 TTR inh=0;TTR up confirm=0
COc1cccc(C(=O)Nc2nc(-c3ccncc3)cs2)c1,0,
O=C(Nc1cccs1)OC1CC2CC1[C@H]1CCCCN1C2 (some centres undefined),0,
O=C(Cn1cnc2ccccc2c1=O)c1c[nH]c2ccccc12,0,
CC(NC(=O)C(=O)NCC1CCCO1)c1ccccc1 (centres undefined),0,
Cc1ccc2c(COC(=O)C3CC(=O)N(c4ccc5c(c4)OCCO5)C3)cc(=O)oc2c1 (centres undefined),0,
COc1ccccc1NC(=O)NNC(=O)c1cc2ccccc2cc1O,0,
Cc1nc(N)ncc1CCC1OCCO1,12,HuH7 TTR inh=0;TTR up confirm=0
C/C(=N\NC(=O)c1c[nH]c2ccccc12)c1ccco1,0,
CC(C)(C)C(=O)Nc1cc2nn(-c3ccccc3)nc2cc1Cl,0,
N#Cc1ccc(CN2CCN(C(=O)C3CC(=O)N(c4ccccc4F)C3)CC2)cc1 (centres undefined),0,
CC(OC(=O)Cn1c(C(F)(F)F)nc2ccccc21)C(=O)N1CCCc2ccccc21 (centres undefined),0,
CC(C(=O)Nc1ccc(S(=O)(=O)N2CCCC2)cc1)N(C)CC(=O)Nc1cccc(F)c1 (centres undefined),0,
Nc1nc(NCCCN2CCOCC2)nc(Nc2ccc(Cl)cc2)c1[N+](=O)[O-],13,HuH7 TTR inh=0;TTR up confirm=0
COc1ccc(NC(=O)CSc2nc3c(c(=O)n2-c2ccc(F)cc2)SCC3)c(OC)c1,15,HuH7 TTR inh=0;TTR up confirm=0
Cc1ccccc1NC(=O)c1ccccn1,0,
CCOC(=O)CCCCC(=O)NC(CO)C(=O)NC (centres undefined),9.9,HuH7 TTR inh=0;TTR up confirm=0
O=C(N[C@H]1CC[C@@H]2SC[C@@H](C(=O)O)N2C1=O)OCC1c2ccccc2-c2ccccc21,0,
Cc1ccc(S(=O)(=O)N2CCCCC2)cc1C(=O)NCc1ccncc1,0,
Cc1cccc(CNS(=O)(=O)c2ccc(-c3ccc(=O)[nH]n3)s2)c1,0,
CCCCNC(=O)N1CCN(c2ccccc2OCC)CC1,0,
SMILES,TTR transcr act,others
CCOC(=O)c1cc(N2CCCCC2)nc2ccccc12,0,
O=C(Nc1ccc(C(O)(C(F)(F)F)C(F)(F)F)cc1)c1ccc(Cl)cc1,0,
CCOc1ccc(OCC)c(NC(=O)C2CCCN(C(=O)c3ccc(Cl)cc3)C2)c1 (centres undefined),11.0,HuH7 TTR inh=0;TTR up confirm=0
O=C1N(c2ccccc2)CC2CC(c3ccccc3)N3CCCC123 (centres undefined),0,
CC(=O)c1c(O)cc(C(C)C)n(-c2ccccc2)c1=O,0,
CSC1=NCCN1C(=O)C(C)Oc1ccccc1 (centres undefined),0,
CCCCNCc1cc(OCC)c(OCC(N)=O)cc1Br,18,HuH7 TTR inh=0;TTR up confirm=0
Cc1ccc(S(=O)(=O)Nc2ccc3c(c2)OCCO3)cc1C,0,
COC(=O)[C@]12C[C@H](CC(=O)NCCCCc3ccccc3)C(=O)N(Cc3ccc(Cl)cc3Cl)C1=C[C@H](C(C)C)O[C@@H]2C1CC1,0,
Cc1nc(C)c(-c2ccc(SCc3ccccc3C)nn2)s1,16,HuH7 TTR inh=0;TTR up confirm=0
O=[N+]([O-])c1cccnc1N1CCOCC1,0,
O=C(NCC1CC1)c1ccc(Nc2nc3ccc(Br)cc3[nH]2)cc1,34.1,HuH7 TTR inh=0;TTR up confirm=0
O=C(COc1ccc(-n2cnnn2)cc1)Nc1ccc(F)c(F)c1F,0,
COC(=O)[C@@]12CCCCN1[C@H](c1ccc(SC3CCCCC3)cc1)[C@@H]1C(=O)N(C)C(=O)[C@@H]12,17.2,HuH7 TTR inh=0;TTR up confirm=0
Cc1cc(C)c(C(=O)C[n+]2cccc(C(N)=O)c2)c(C)c1,14,HuH7 TTR inh=0;TTR up confirm=0
O=C(NCCc1nc2ccccc2[nH]1)c1cccc(Br)c1,0,
COCCCNC(=O)C[C@H]1C[C@@]2(C(=O)OC)C(=C[C@H](COCc3ccccc3)O[C@@H]2C)N(Cc2ccco2)C1=O,0,
CC(C)CCN1C(=O)COc2ccccc2C1c1nnnn1-c1ccc2c(c1)OCCO2 (centres undefined),0,
CC(C)(C)c1ccc(C(=O)Nc2cc(Cl)c(F)cc2C(=O)O)cc1,0,
CC(C)CN1C(=O)C[C@@]2(C(=O)N(C)c3ccc(NC(=O)C(F)(F)F)cc32)C1c1ccccc1 (some centres undefined),0,
O=c1c2ccc(F)cc2nc2sc(Nc3ccc4c(c3)CCC4)nn12,0,
